In PubChem BioAssay (NCI) one finds growth data, which are given here for 36 compounds.

This is part of a sample that, as a whole, favours compounds with a hit. Of some 83,000 tested, about 20% had one in any assay.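 Cells were grown in 96-well plates and exposed to the test compound at a single concentration for 48 hours; results are reported as percent growth, with values below 10 considered active.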 Unmarked numbers belong to inactive results. Activity calls are given as the source filed them.

This assay deals with MDA-MB-468 breast. Kind of assay: NCI-60 one-dose screen, 48 h (100 = growth as untreated, 0 = no growth, -100 = all killed). As to conditions: 10 µM unless noted.
In the case of `CON1CCC[C@]2(C)[C@H]3CC[C@@H]4[C@H]5[C@@H](O)C(C)(C)CC[C@]5(CO)CC[C@@]4(C)[C@]3(C)CC[C@H]2C1(C)C`, the growth was 114%.

Consider `C[C@]12CC[C@H]3[C@@H](CC[C@H]4C[C@@H](O)CC[C@@]43C)[C@@H]1CC(=O)C2`, for which the growth was 113%.

As to `COc1ccc(C(=O)n2nc(CC(=O)NCc3ccccc3)nc2N)cc1`, the growth was 105%.

For the compound `CCN(CC)CCCC(C)NCc1ccccc1` (stereo unspecified), the growth is 112%.

For `CO[C@]12C=C/C(=C(/C(=O)OCc3cccnc3)C(=O)CCCCCCCC[C@@]3(OC)C=C/C(=C(/C(=O)OCc4cccnc4)C(=O)CCCCCCCC1)O3)O2`, the growth is -4.86% (active).

With `Cc1nnc(Nc2ccc(NC(=O)Nc3ccc(Cl)cc3)cc2)c2ccccc12`, the growth was 6.44% (active).

As for `O=C1c2c(c3c4cc(Br)ccc4[nH]c3c3ccc4ccccc4c23)C(=O)N1CCN1CCCCC1`, the growth was 15%.

Turning to `Nc1c(C(=O)Nc2c(Cl)cccc2Cl)sc2nc3c(cc12)CCCC3`, the growth was 82.3%.

As to `Clc1nnc2c3ccccc3ccn12`, the growth was 101%.

`COc1ccc2oc3c(C)c4c(c(C)c3c2c1)C(=O)N(Cc1ccccc1)C4=O`: the growth was 100%.

Consider `CCOC(=O)c1cc(/C=C/c2cccc(Cl)c2)on1`, for which the growth was 60.3%.

Regarding `CCOC(=O)c1cccc(NC2=C(Cl)C(=O)c3nc(C)ccc3C2=O)c1`, the growth was -33.4% (active).

In the case of `CCCC[n+]1c(/C=C\c2c(OC)cc(OC)cc2OC)ccc2ccccc21`, the growth is -31% (active).

Turning to `CN1C(=O)N(C)C2Nn3c(s/c(=C\c4ccc(Cl)cc4Cl)c3=O)=NC21` (stereo unspecified), the growth was 59%.

As to `CNC(=O)Nc1ccc(-c2ccc3ncnc(Nc4cccc(Cl)c4)c3c2)cc1`, the growth is -29.2% (active).

As to `O=C(O)C1CCC(=O)N1C(=O)OCc1ccccc1` (stereo unspecified), the growth was 106%.

As to `c1ccc(Nc2cc(-c3cccnc3)[nH]n2)cc1`, the growth is 106%.

Regarding `Fc1cc2c(cc1Cl)N(c1ncnc3ccc(-c4ccc5n[nH]nc5c4)cc13)CC2`, the growth is 40.2%.

`CCCCCCCCCCCCOc1ccccc1C=O`: the growth is 91.3%.

For the compound `CCOC(=O)c1c(NC(=O)c2ccc(C(C)C)cc2)sc2c(CN(C)C)c(O)ccc12`, the growth was -53.1% (active).

For the compound `CC(=O)Nc1ccc(/C=C/C(=O)c2ccccc2)cc1`, the growth was 52%.

On to `COc1ccc2c(c1)nnc1c3cccnc3[nH]c21`, for which the growth was -92.6% (active).

`Brc1ccc2c(c1)-c1ccccc1C1=NCCN12`: the growth was -45% (active).

With `COc1ccccc1N1CCN(C(=O)c2ccc3nc(NC(=O)c4ccc(NCCc5ccccc5)c([N+](=O)[O-])c4)sc3c2)CC1`, the growth is 99.1%.

`Cc1ccc(C(=NN=C(N)N)c2ccc(C)cc2)cc1`: the growth was -42.5% (active).

For the compound `c1cncc(-c2nc3ccccc3[nH]2)c1`, the growth was 102%.

Regarding `c1ccc2[nH]c(-c3ccc(Nc4nc(N5CCCC5)nc5[nH]ncc45)cc3)nc2c1`, the growth was -38.5% (active).

For the compound `CC12CCC3C4(C)COC(c5ccccc5Cl)OC4CCC3(C)C1CC(C1=CCOC1=O)O2` (stereo unspecified), the growth is 24.9%.

As for `CCOC(=O)Nc1cc2c(c(N)n1)N=C(c1ccccc1)CO2`, the growth was 2.06% (active).

Turning to `NC(CSC(c1ccccc1)(c1ccccc1)c1ccc2c(c1)OCO2)C(=O)O` (stereo unspecified), the growth is -56.6% (active).

Take `CCCCCCCCCCCC(c1ccccc1)[N+](C)(C)C` (stereo unspecified): the growth is -45.6% (active).

For `CCN(CC)c1ccc2cc(NC(=O)OCCNC(=O)CCNC(=O)[C@H](CC(C)C)NC(=O)C(C)(C)NC(=O)C(C)(C)NC(=O)[C@H](CC(C)C)NC(=O)CCNC(=O)C(C)(C)NC(=O)[C@H](CC(C)C)NC(=O)CCNC(=O)[C@@](C)(CC)NC(=O)[C@H](C)NC(=O)CCNC(=O)C(C)(C)NC(=O)[C@H](C)NC(=O)[C@@H]3CCCN3C(=O)[C@@](C)(CC)NC(=O)[C@H](Cc3ccccc3)NC(=O)C3CCCN3C(=O)C(C)(C)NC(=O)C3CCCN3C(=O)C(C)(C)NC(C)=O)c(=O)oc2c1` (stereo partly specified), the growth is -83% (active).

As for `C=C(C)[C@@H]1CC[C@@]2(C(=O)O)CC[C@]3(C)C(CCC4[C@@]5(C)CCC(OS(=O)(=O)c6ccccc6)C(C)(C)C5CC[C@]43C)C12` (stereo partly specified), the growth is 53.9%.

Take `COc1cc(C(=O)n2nc(NCCCc3ccccc3)c3cc(N)ccc32)cc(OC)c1OC`: the growth was 91.4%.

Consider `C=CCCCCCCCCCOC(C)=O`, for which the growth was 105%.

In the case of `NC(=O)CSc1nc(-c2ccc(F)cc2)cc(-c2ccco2)n1`, the growth was 71.7%.
